Compound activity deposited in PubChem BioAssay by National Center for Advancing Translational Sciences (NCATS).
ALDH1A1 inh: blocks purified human ALDH1A1 activity | Potency, µM (titrated, usually from 75.3 µM), most hits filed as inhibitors | 220,000 compounds, 7.3% hits | P00352 | AID 1030 | Purified ALDH1A1, NADH fluorescence, propionaldehyde substrate
PNC assembly inh: inhibitors of perinucleolar compartment assembly; 140,000 compounds, 3.1% hits; PC3M PTB-GFP, PNC prevalence imaging, 16 h; hits give low values; activity change (PNC), negative = inhibition, % at 10 µM; AID 2417;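 active = readout at or below -70, meaning at least 70% loss of cells showing the perinucleolar compartment, a nuclear body marking cancer cells; inconclusive = readout between -30 and a set limit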
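Compounds are pinned in duplicate onto adhered PC3M cells stably expressing GFP-tagged PTB and incubated 16 h at 37 C. Cells are then fixed, nuclei stained with Hoechst, and PNC-positive cells counted.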
HPGD inh: inhibitors of human 15-hydroxyprostaglandin dehydrogenase (HPGD); P15428; purified HPGD, NADH fluorescence kinetic, PGE2 substrate; Potency, µM, most hits filed as inhibitors; 150,000 compounds, 4.3% hits; AID 894
Target sequence (P15428 whole entry, looked up): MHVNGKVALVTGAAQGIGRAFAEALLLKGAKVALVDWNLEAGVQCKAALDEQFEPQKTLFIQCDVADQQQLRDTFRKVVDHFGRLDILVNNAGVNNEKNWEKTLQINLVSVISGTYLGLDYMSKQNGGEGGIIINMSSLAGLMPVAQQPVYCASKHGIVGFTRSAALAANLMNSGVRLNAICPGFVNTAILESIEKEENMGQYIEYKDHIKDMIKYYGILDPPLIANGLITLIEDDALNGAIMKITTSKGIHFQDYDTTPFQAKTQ
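20 nM HPGD preincubated 15 min at room temperature with compound in 50 mM Tris-HCl pH 8, 0.01% Tween 20. Started with 1 mM NAD+ and 30 uM prostaglandin E2; NADH fluorescence (360/450 nm) read 5 times over 30-s intervals, last minus first.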
Of the large screens only hits and unclear results are named; the others gave an inactive call. Only some compounds are listed: those with a hit (about 11% of all), similar ones and a draw of the others. Unless noted, calls follow the shape of the dose curve; as a rule, active = well fitted inhibition curve with a large enough effect (not every such curve was filed as active); inconclusive = small, poorly fitted or top-dose-only effect, or another doubt; inactive = no such curve, though single readings can be large or run the other way.

CNC(=S)NNc1ccccc1[N+](=O)[O-]	ALDH1A1 inh 14.1µM (no result: PNC assembly inh, HPGD inh)
COc1ccc(O[C@H]2C=C[C@@H](c3ccccc3)O[C@@H]2COC(=O)CC/C(C)=N/OC[C@@H](O)COCc2ccco2)cc1	ALDH1A1 inh 10µM
Cc1ccc(NC2=NCC(=O)N2C2CCCC2)c(C)c1	PNC assembly inh inconclusive
O=C(CSc1nnc(C2CCCCC2)n1Cc1ccccc1)NCc1ccco1	none
COC(=O)c1cc(OC)c(=O)c2c(OC)c(OC)ccc2c1	none (no result: PNC assembly inh)
CC(/C=C/c1ccccc1)NC(N)=O (centres undefined)	none
Cc1ccc(C2C3=C(CCCC3=O)Nc3nc(SCC(=O)NCc4ccco4)[nH]c(=O)c32)cc1 (centres undefined)	ALDH1A1 inh inconclusive, HPGD inh inconclusive
CCN(CC)S(=O)(=O)c1ccc(Oc2ccccc2)cc1	none
COn1c(-c2ccccc2)nc2c1CCc1nonc1-2	ALDH1A1 inh 7.9µM
Cc1cccc(NC(=O)N2CCN(Cc3ccc(Cl)cc3)CC2)c1	none (no result: PNC assembly inh, HPGD inh)
COc1ccc(/C=C/c2ccncc2)cc1OC	ALDH1A1 inh inconclusive, PNC assembly inh -96.7, HPGD inh inconclusive
CCOc1ccc(N2CCCn3c2nc2c3c(=O)n(CCc3ccccc3)c(=O)n2C)cc1	ALDH1A1 inh 11.2µM, HPGD inh inconclusive
O=C1NC(=S)N/C1=C/c1cc([N+](=O)[O-])ccc1N1CCOCC1	ALDH1A1 inh 25µM (no result: PNC assembly inh, HPGD inh)
CCOc1ccc(NC(=S)Nc2ccccc2C2(C)CC2)cc1	none (no result: PNC assembly inh, HPGD inh)
CCOC(=O)N1CCN(C(=O)CN(c2cccc(C(F)(F)F)c2)S(C)(=O)=O)CC1	none
CCOC(=O)c1nnn(-c2nonc2-n2cccc2)c1CN1CCCCC1	none
COc1ccc2c(=O)c(-c3ccccc3)c(C)oc2c1	ALDH1A1 inh inconclusive
O=c1c2c(ncn2C2CCCC2)n(Cc2ccccc2)c(=O)n1CCOc1ccccc1	none
O=C(Nc1ccc2c(c1)OCO2)C1CCCN1C(=O)NCc1ccccc1 (centres undefined)	none
OC(CNCc1ccccc1)Cn1ccc2ccccc21 (centres undefined)	ALDH1A1 inh inconclusive
CCC(C)NC(C(=O)Nc1ccc(Cl)c([N+](=O)[O-])c1)c1ccccc1 (centres undefined)	ALDH1A1 inh inconclusive
CC1(O)C(=O)C=C2C=C(c3ccc(C#N)cc3)OC=C2C1=O (centres undefined)	none (no result: PNC assembly inh)
Cc1nnc(N/N=C\c2ccc(-c3ccccc3[N+](=O)[O-])o2)n1N	ALDH1A1 inh 20µM
C[C@@H](C(=O)O)c1cccc(C(=O)c2ccccc2)c1	none (no result: PNC assembly inh)
O=C(Nc1nc(-c2ccc(F)c(F)c2)cs1)c1ccc(OCC2CCCO2)cc1 (centres undefined)	none (no result: HPGD inh)
CC(Oc1ccc(-c2nccc(-c3ccccn3)n2)cc1)C(=O)NN (centres undefined)	ALDH1A1 inh 18µM
C/C(N)=C(/C#N)C(=O)CSc1nnc(COc2cc(C)ccc2C)o1	none
Cc1ccn(CC(=O)N/N=C/c2cc([N+](=O)[O-])ccc2O)n1	none
Cc1ccccc1Nc1nc(N)nc(COC(=O)c2cccc(S(=O)(=O)NCc3ccccc3)c2)n1	HPGD inh 28µM
Cc1c(NC(=O)/C(C#N)=C/c2ccc(-c3cccc(Cl)c3)o2)c(=O)n(-c2ccccc2)n1C	HPGD inh 18µM
O=C1OCCC1Sc1nnc(-c2ccccc2)o1 (centres undefined)	none
Cc1nc2cc(NC(=O)COc3ccc(C#N)cc3)ccc2n1-c1ccccc1	ALDH1A1 inh 11µM
CCOC(=O)C1CCCN(c2c(NCCN3CCCCC3C)c(=O)c2=O)C1 (centres undefined)	none
CCOc1ccc(N2C(=O)CSC23CCCCC3)cc1	ALDH1A1 inh inconclusive (no result: HPGD inh)
Fc1ccccc1NC(=S)N1CCN(c2ccccn2)CC1	none
CN1C[C@H](C(=O)N[C@]2(C)O[C@@]3(O)C4CCCN4C(=O)[C@H](Cc4ccccc4)N3C2=O)C[C@@H]2c3cccc4[nH]cc(c34)C[C@H]21 (some centres undefined)	none (no result: PNC assembly inh)
O=C(Nc1cccc(C(F)(F)F)c1)N(Cc1ccc(Cl)cc1)CC(O)C(F)(F)F (centres undefined)	none
Cc1nc(Cc2nnc(SCc3nc(N)nc(Nc4ccccc4C)n3)o2)cs1	none
COC(=O)C(C(=O)NCC1CCCO1)C1CCCC1 (centres undefined)	none
O=C(Nc1ccc2c(c1)OCO2)C1CCCN1C(=O)Nc1ccccc1F (centres undefined)	ALDH1A1 inh inconclusive, PNC assembly inh -84.4
COc1cccc(C(=O)N2CCN(Cc3cccc(F)c3)CC2)c1	ALDH1A1 inh 18µM
COCCn1cnnc1SCC(=O)Nc1cccc(S(=O)(=O)N(C)c2ccccc2)c1	ALDH1A1 inh 5.6µM (no result: PNC assembly inh, HPGD inh)
O=C(Nn1cnnc1)c1cc2c(s1)CCCCC2	ALDH1A1 inh inconclusive
Cn1cnnc1SCC(=O)c1ccc2c(c1)CCCC2	ALDH1A1 inh 32µM
